Consider 13 compounds from PubChem BioAssay (NCATS).

Structures are written as SMILES. Values joined by “and” are separate entries in the source; they are usually repeats but may differ in a detail not shown here. Identical values can stand only once. A number with no mark means an inactive call. Results filed as inconclusive are left out. Active and inactive are the calls of the source. Unless noted, calls come from the whole dose curve; as a rule, active = well fitted curve in either direction with a large enough effect (not every such curve was filed as active); inconclusive = small, poorly fitted or top-dose-only effect, or another doubt; inactive = flat fitted curve, though single readings scatter. Residues, ends and D or L forms follow the SMILES beside them. *: point of attachment. Cbz = O=C(OCc1ccccc1)* Bounds are passed on as bounds.

Assay [1] deals with Cytochrome P450 1A2 (Homo sapiens) (UniProt P05177). The assay is described as follows: p450-cyp1a2 (AID 410; calls by dose curve; note: potency is the fitted concentration of half-maximal effect;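 for activity change, negative = inhibition: -100% = full effect of reference inhibitor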). Summed up: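 Read-out is luminescence from luciferin produced by CYP1A2 demethylation of Luciferin-ME (100uM, at Km). Detection reagent stopped the 60 min NADPH-dependent reaction; signals were normalized to 57 uM furafylline.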
A short description of assay [2]: NFAT Signaling Pathway (AID 444).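 Note: carbachol stimulus at about its EC50 of 1 µM final; % is set by controls: 0 for no effect and ±100 for the full control effect.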 The following applies: Jurkat NFAT-bla M1, carbachol, beta-lactamase ratio, 5 h. The method, boiled down: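 Jurkat cells carrying an NFAT-driven β-lactamase reporter and co-transfected muscarinic M1 receptor were treated with compound plus carbachol (1 uM final, an EC50 level) for 5 h at 37 °C. CCF4 loading followed for 1 h at RT; 460/530 nm ratio gave %activity.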

Assay [3] deals with Glucocorticoid receptor (Homo sapiens) (UniProt P04150). The assay is described as follows: GR-GFP Redistribution (AID 450;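 active = compounds whose dose series gives a full or clear partial fitted curve of increased nuclear translocation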; note: potency is the fitted concentration of half-maximal effect). As to conditions: U2OS GR-GFP nuclear translocation, laser cytometry, 2 h.
Assay [4] has the same target. The assay is described as follows: GR-EFC Redistribution (AID 451; calls by dose curve; note: potency is the fitted concentration of half-maximal effect). As to conditions: CHO-K1 GR-EFC translocation, beta-gal luminescence, 2 h. The method, boiled down:
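CHO-K1 cells stably expressing nuclear-localized β-gal enzyme acceptor and GR fused C-terminally to the enzyme donor fragment; ligand-driven nuclear translocation restores β-gal by complementation. Compounds titrated up to 46 uM final, 2 h at 37 °C; luminescence read.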

The nature of assay [5]: Stat Signaling Pathway (AID 446).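 Note: ME-180 cervical cancer cells given 40 pM IL-6 alongside compound; SIE-controlled beta-lactamase reporter measured as 460/530 nm FRET emission ratio; % is set by controls: 0 for no effect and ±100 for the full control effect.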 The following applies: ME-180 (cervical carcinoma) SIE beta-lactamase reporter, IL-6 stimulated, 5 h; at 38 µM (top of the series) unless noted. Summed up:
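Overnight-plated ME-180 cells bearing a STAT Inducible Element beta-lactamase reporter; 5 h co-exposure to compound and 40 pM IL-6; values normalized to 300 pM IL-6 and 125 nM JAK inhibitor controls.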

The target of assay [6] is Mitogen-activated protein kinase 10 (Mus musculus) (UniProt Q61831). Kind of assay: JNK3 AlphaScreen Assay (AID 530).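 Note: kinase came from lysate of stimulated human HepG2 cells; signal reports phosphorylation of biotinylated GST-cJun 1-79 at Ser73 with 10 µM ATP; % is set by controls: 0 for no effect and ±100 for the full control effect.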 The method, boiled down: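 Biotinylated GST-cJun(1-79) served as substrate for JNK3 in HepG2 lysates stimulated with IL-1beta and TNF-alpha. ATP was 10 uM final, pH 7.6. Ser73 phosphorylation was quantified by AlphaScreen (680 nm excitation).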
On the technique in general: Alpha assays give light when donor and acceptor beads are brought close together.

[7] abbreviates: at 38 µM (top of the series) unless noted.

Sequence of Cytochrome P450 1A2 (Homo sapiens) (P05177 whole entry, looked up): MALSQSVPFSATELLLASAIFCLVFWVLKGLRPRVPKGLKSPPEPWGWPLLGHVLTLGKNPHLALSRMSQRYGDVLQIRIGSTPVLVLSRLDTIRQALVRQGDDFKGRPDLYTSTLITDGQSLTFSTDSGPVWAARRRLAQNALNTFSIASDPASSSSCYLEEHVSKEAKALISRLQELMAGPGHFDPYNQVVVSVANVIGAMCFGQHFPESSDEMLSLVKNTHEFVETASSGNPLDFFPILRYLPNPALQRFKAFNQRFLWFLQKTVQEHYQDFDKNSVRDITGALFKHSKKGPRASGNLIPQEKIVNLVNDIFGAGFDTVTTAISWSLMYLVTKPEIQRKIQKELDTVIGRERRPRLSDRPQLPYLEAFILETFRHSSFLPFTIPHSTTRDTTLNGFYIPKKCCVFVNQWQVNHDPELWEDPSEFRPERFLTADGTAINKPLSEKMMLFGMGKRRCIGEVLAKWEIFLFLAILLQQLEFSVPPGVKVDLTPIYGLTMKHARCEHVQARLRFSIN
Sequence of Glucocorticoid receptor (Homo sapiens) (P04150 whole entry, looked up): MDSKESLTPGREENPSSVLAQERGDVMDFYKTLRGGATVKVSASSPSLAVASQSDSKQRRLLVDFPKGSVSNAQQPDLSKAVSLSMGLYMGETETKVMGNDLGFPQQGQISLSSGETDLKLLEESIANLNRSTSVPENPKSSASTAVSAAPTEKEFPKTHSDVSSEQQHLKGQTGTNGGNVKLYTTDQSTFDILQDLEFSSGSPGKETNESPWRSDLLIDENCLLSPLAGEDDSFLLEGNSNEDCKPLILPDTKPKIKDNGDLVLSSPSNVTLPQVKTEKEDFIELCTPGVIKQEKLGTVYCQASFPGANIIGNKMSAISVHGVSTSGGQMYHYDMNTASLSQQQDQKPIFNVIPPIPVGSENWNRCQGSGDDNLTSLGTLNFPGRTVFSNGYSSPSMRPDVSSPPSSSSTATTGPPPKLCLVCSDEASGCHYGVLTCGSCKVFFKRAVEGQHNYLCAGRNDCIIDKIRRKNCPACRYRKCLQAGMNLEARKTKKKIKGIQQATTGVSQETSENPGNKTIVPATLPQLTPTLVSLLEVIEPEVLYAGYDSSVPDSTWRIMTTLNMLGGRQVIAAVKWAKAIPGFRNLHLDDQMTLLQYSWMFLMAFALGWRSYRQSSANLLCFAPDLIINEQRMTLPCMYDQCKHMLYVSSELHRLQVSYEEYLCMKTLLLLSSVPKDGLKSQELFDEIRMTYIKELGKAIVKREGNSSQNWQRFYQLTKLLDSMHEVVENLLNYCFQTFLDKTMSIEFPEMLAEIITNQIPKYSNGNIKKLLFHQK

For `NC(=Nc1ccccc1)NC(=O)c1nc(Cl)c(N)nc1N`, the Potency in assay [1] is 12.6 µM (active); in assay [3], greater than 46 µM; in assay [4] it was greater than 46 µM. Moreover, the activity change, negative = inhibition in assay [2] (setting [7]) was 21.6%.
`O=C(O)Cc1ccc(O)c(O)c1`: the Potency result in assay [1] was “inactive”. The activity change, negative = inhibition in assay [2] (setting [7]) was 12.7%. The activity, negative = inhibition in assay [5] is 18.6%. Moreover, the Potency in assay [3] and in assay [4] was greater than 46 µM in each case. The result in assay [6] was inactive.
In the case of `O=C(O)c1cc2cc(F)ccc2[nH]1`, the activity change, negative = inhibition in assay [2] (at 17.2 µM (top of the series)) is -6.32%; in assay [2] (at 38 µM (top of the series)) it was -3.11%. Further, the activity, negative = inhibition in assay [5] was -0.809% [at 17.2 µM]. In addition, the Potency was > 46 µM and > 20.6 µM in assay [3]; greater than 46 µM in assay [4].
Consider `COc1ccc(NC(=O)c2ccc(-c3ccc(-c4noc(C)n4)cc3C)cc2)cc1N1CCN(C)CC1`, for which, in assay [1], the Potency entry is “inactive”. Moreover, in assay [5], the activity, negative = inhibition is -18.9%. In addition, the Potency in assay [3] and in assay [4] was greater than 46 µM in each case. Further, the outcome in assay [6] was inactive.
Regarding `NCCS(=O)O`, the Potency result in assay [1] was “inactive”. In assay [2] (setting [7]), the activity change, negative = inhibition is 3.37%. Besides, in assay [5], the activity, negative = inhibition is -6.03%. Moreover, in assay [3], the Potency was greater than 46 µM. Also, the outcome in assay [6] was inactive.
For `CN(C)CCC(c1ccc(Br)cc1)c1ccccn1` (stereo unspecified), the activity change, negative = inhibition in assay [2] (setting [7]) was -90.1% [at 17.2 µM] (active). The activity, negative = inhibition in assay [5] was 1.22% [at 17.2 µM].
As to `Nc1nc2[nH]c(=O)cnc2c(=O)[nH]1`, the Potency entry in assay [1] is “inactive”. In assay [2] (setting [7]), the activity change, negative = inhibition is -5.45%. In addition, the activity, negative = inhibition in assay [5] is 29.5%. The Potency in assay [3] and in assay [4] was greater than 46 µM in each case. Also, the compound was called inactive in assay [6].
In the case of `O=C(c1ccc2c(c1)OCCO2)N1CCCCC1`, the Potency in assay [1] is 15.8 µM (active); in assay [3], greater than 46 µM. The activity change, negative = inhibition in assay [2] (setting [7]) is 5.58%. For the same compound, the activity, negative = inhibition in assay [5] was 25%. Further, the outcome in assay [6] was inactive.
Take `CC(C)[C@H](NC(=O)OCc1ccccc1)C(=O)N[C@H](C=O)Cc1ccccc1` (Cbz-Val-Phe-aldehyde): the Potency entry in assay [1] was “inactive”. Also, the activity change, negative = inhibition in assay [2] (setting [7]) is -9.23%. Besides, the Potency in assay [3] and in assay [4] was greater than 46 µM in each case. Besides, the call in assay [6] was inactive.
Take `CC(=O)N[C@@H](Cc1c[nH]c2ccccc12)C(=O)OCc1cc(C(F)(F)F)cc(C(F)(F)F)c1`: the Potency in assay [1] was 31.6 µM (active); in assay [3] it was greater than 46 µM; in assay [4] it was greater than 46 µM. Moreover, in assay [2] (setting [7]), the activity change, negative = inhibition was 19.5%. Besides, the activity, negative = inhibition in assay [5] was 1.93%.
Consider `N[C@@H](Cc1ccc(O)c(I)c1)C(=O)O`, for which the activity change, negative = inhibition in assay [2] (setting [7]) was -2.26% [at 17.2 µM]. Also, the activity, negative = inhibition in assay [5] was 5.15% [at 17.2 µM]. In assay [3], the Potency was greater than 20.6 µM.
Consider `CNC(=O)c1cc2c(cn1)[nH]c1ccccc12`, for which the Potency was 794 nM (active) and 50.1 nM (active) in assay [1]; greater than 46 µM in assay [3]. Besides, in assay [2] (setting [7]), the activity change, negative = inhibition is -1.62%. The activity, negative = inhibition in assay [5] is 31.1%.
Take `CC(C)Cn1c(=O)n(C)c(=O)c2[nH]cnc21`: the Potency was 20 µM (active) in assay [1], greater than 46 µM in assay [3] and greater than 46 µM in assay [4]. In addition, the activity change, negative = inhibition in assay [2] (setting [7]) was -7.31%. Further, the activity, negative = inhibition in assay [5] is -25.6%. Besides, the call in assay [6] was inactive.
